# Test results taken from publication PMC7819943, “Rice protein-binding microarrays: a tool to detect cis-acting elements near promoter regions in rice”.
# The full ranking holds about 68,000 sequences; the median of “fluorescence intensity (a.u.)” is about 9,100, and the highest 2% start at about 16,000. For the sample, the highest values were picked, then their nearest neighbours and some sequences at random.
# Target: OsWRKY34 (Oryza sativa, UniProt Q0JBA9 1-250)
# Experiment: protein-binding microarray (RPBM); PBS, 2% BSA, 51.3 ng/ul salmon testes DNA, 50 uM zinc acetate, 200 nM TF, 25 C, 1 h; high values mean tight binding
# Conditions: protein: recombinant; tags: N-terminal polyhistidine and DsRed monomer fusion (pET32a); label: CyDye5-dUTP incorporated in the synthesized complementary strand; 3' TTTTT single-stranded linker to array surface; dsDNA, one strand shown
# How it was run: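 The binding signal is fluorescence intensity per array feature (arbitrary units). Readings came from an Axon 4000B scanner after a washed, 2% BSA-blocked, double-stranded custom Agilent array had been incubated for 1 h at 25 °C with 200 nM protein and 50 µM zinc acetate. The protein was a Ni–NTA-purified transcription factor fused N-terminally to polyhistidine and DsRed, expressed in E. coli BL21-CodonPlus.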
# OsWRKY34, sequence (Q0JBA9 entry or part of it): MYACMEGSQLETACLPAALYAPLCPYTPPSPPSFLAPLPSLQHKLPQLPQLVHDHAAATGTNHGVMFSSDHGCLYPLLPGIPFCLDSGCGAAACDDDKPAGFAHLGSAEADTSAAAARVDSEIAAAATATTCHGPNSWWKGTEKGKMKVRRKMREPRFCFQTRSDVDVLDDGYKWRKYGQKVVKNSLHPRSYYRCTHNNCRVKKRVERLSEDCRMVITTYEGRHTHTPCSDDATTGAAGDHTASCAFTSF
row,Sequence,binding signal
1,ACACTCTGCTGCATCTCTTATCCCTTCATCTCGGTCTTAACGGAGTCACCTAGTGCAG,16600 fluorescence intensity (a.u.)
2,CATTTAGTTTGGGATGGGGTGGTTGATCCGATTTTTTCTGCGGAGTCACCTAGTGCAG,14700 fluorescence intensity (a.u.)
3,CGCGCGGTCGAGGAGGGTGGGGCCGCCGCGCTCACCTCCGCGGAGTCACCTAGTGCAG,8480 fluorescence intensity (a.u.)
4,TTTCATTATACATATAGTTTTACATATTTCACAAAATTTTCGGAGTCACCTAGTGCAG,8770 fluorescence intensity (a.u.)
5,CATGTGTTTACTGGGGTGGTTGTTGTAACAAAATTGAGTACGGAGTCACCTAGTGCAG,9360 fluorescence intensity (a.u.)
6,AGGTGATGTTTGGGGTCGTTGGGTTGGTCCGCGTTCTTGCCGGAGTCACCTAGTGCAG,17400 fluorescence intensity (a.u.)
7,TCTCAGCAGGGGAGGGGAGGGGAGGGGATCCTGGTGAGGTCGGAGTCACCTAGTGCAG,15700 fluorescence intensity (a.u.)
8,TTTTTTTTACCGGCCTAGTTGACCACCAACCAAGCAGTACCGGAGTCACCTAGTGCAG,10100 fluorescence intensity (a.u.)
9,TGCATCTCGCCTTATCCCCGCGCCGGCGCTAGGCGAATCGCGGAGTCACCTAGTGCAG,8340 fluorescence intensity (a.u.)
10,TCATATGGGTTGGTGTATGTGTATTGTGAGTCTGTGTTTGCGGAGTCACCTAGTGCAG,8300 fluorescence intensity (a.u.)
11,CGTTGACTTTTTATCAAATGTTTGACCGTTCGTCTTATTTCGGAGTCACCTAGTGCAG,28900 fluorescence intensity (a.u.)
12,ATGTTGGGCCAGGCTCGAGCTCCTCCTCCTCCGCGTCGTCCGGAGTCACCTAGTGCAG,8140 fluorescence intensity (a.u.)
13,GCTGTTGACTTTTTCTCACGTGATTGACCTTTCGTCTTATCGGAGTCACCTAGTGCAG,28400 fluorescence intensity (a.u.)
14,GTTTCAAAATATTTGACACCGTTGACTTTTTAGTACGTGTCGGAGTCACCTAGTGCAG,19100 fluorescence intensity (a.u.)
15,TTAATTATTTCTTGGTATTTGGGTTAAGGGTGGTTGTGCCCGGAGTCACCTAGTGCAG,12600 fluorescence intensity (a.u.)
16,CTCTACTTCTAATATTCCTTATTTTTTTAATTCCGAATTTCGGAGTCACCTAGTGCAG,8800 fluorescence intensity (a.u.)
17,ACACTTGGCATTAATCTAATTTAACTTTTTTTTCTTTATCCGGAGTCACCTAGTGCAG,8440 fluorescence intensity (a.u.)
18,GGCGCCGCCGTCGTCCTGCTGCTTCCGCCGCCGCGTCTTCCGGAGTCACCTAGTGCAG,11000 fluorescence intensity (a.u.)
19,GTCTCTTTCCGCTGCTTCGTTTCTGTCTCCGGTTTATTCACGGAGTCACCTAGTGCAG,18800 fluorescence intensity (a.u.)
20,GCTTCGCTTTGCGCTCTCTCTATCTCTCTCTCTTCCAAAACGGAGTCACCTAGTGCAG,8490 fluorescence intensity (a.u.)
21,GGATTGGGGAGTGATTCGGTTTGTTCTTGATTTTGATTTTCGGAGTCACCTAGTGCAG,15700 fluorescence intensity (a.u.)

row,Sequence,binding signal
1,TTTTTTCTGTTTGTCCTCCATATATGTCAGCTCTAAAAATCGGAGTCACCTAGTGCAG,9300 fluorescence intensity (a.u.)
2,TCTAGGGTTAGGGTTTCGTGATTTTTGGTTTTTTATTTTTCGGAGTCACCTAGTGCAG,16900 fluorescence intensity (a.u.)
3,GCGGAGGAAAGGTGGGGTGGTAAAAAACGGAAAAACCGGACGGAGTCACCTAGTGCAG,8960 fluorescence intensity (a.u.)
4,GCAGCATCACCCGCAGCCGCCGCCGCCGCCGCCATGGACTCGGAGTCACCTAGTGCAG,10100 fluorescence intensity (a.u.)
5,AATTCTATGCCTCGATACATTTTTGGTGTTTATTATGGTTCGGAGTCACCTAGTGCAG,8460 fluorescence intensity (a.u.)
6,AATGGCTAGCGTATAATCTGTCTTGGAATCACTTTGCTGCCGGAGTCACCTAGTGCAG,8120 fluorescence intensity (a.u.)
7,TCGGAGTGGGGAGATGGTGTCGGGGTGCTGGGTTTCCGGGCGGAGTCACCTAGTGCAG,13100 fluorescence intensity (a.u.)
8,CACCACCCAGATCTGTCTCGTCTCTGTTCTTGCCTTCGCTCGGAGTCACCTAGTGCAG,11900 fluorescence intensity (a.u.)
9,GGCGGCGGCGGCGGCGGCGGGGAGGAGGTGAAGGTGGAGGCGGAGTCACCTAGTGCAG,14100 fluorescence intensity (a.u.)
10,ACCTCAACAAAAGCTTTGTAGTAGCTCTTAATTGTTGGGTCGGAGTCACCTAGTGCAG,8220 fluorescence intensity (a.u.)
11,TCACCATCTCGACTCAGCCAATCCATTTCTAAATTTTATACGGAGTCACCTAGTGCAG,8690 fluorescence intensity (a.u.)
12,TGCGGGATGGCTGGTTGGTGTGCGTGTGCTTCGGTGCGTTCGGAGTCACCTAGTGCAG,10400 fluorescence intensity (a.u.)
13,CGCCGCCCATCTTGTCCCAATTCGGCTCCTATAAATTTCCCGGAGTCACCTAGTGCAG,8750 fluorescence intensity (a.u.)
14,CTTCCTAACGTTCATATCTCTGTGTTTTTAGTGTGTCATACGGAGTCACCTAGTGCAG,9860 fluorescence intensity (a.u.)
15,GATTTGTATTGGTTTTAATAGTAGGGGAATTTCTATACCTCGGAGTCACCTAGTGCAG,8140 fluorescence intensity (a.u.)
16,TGCGGGTTGTTTTGATTGACAATTTAGTGTTGGTGTTGTTCGGAGTCACCTAGTGCAG,9980 fluorescence intensity (a.u.)
17,TCGATCGGTTGGTTGGTTGGTTTTGTTGGATTTTTTTCCTCGGAGTCACCTAGTGCAG,18700 fluorescence intensity (a.u.)
18,GGGAGGGGCTGCTAATTCGGTGTGATTAGTACAGTAGTTTCGGAGTCACCTAGTGCAG,10100 fluorescence intensity (a.u.)
19,TCTTATATGTTATGCAAGTATGTTTCTATCTCGTATCTTCCGGAGTCACCTAGTGCAG,16500 fluorescence intensity (a.u.)
20,CTTTAGTTAAAGTCAAAGTGCTTCAAGTTTGACTAAGTTTCGGAGTCACCTAGTGCAG,9150 fluorescence intensity (a.u.)
21,CCCACACGCGCTCCATGCATCTCCACCACGCTCCATGTGTCGGAGTCACCTAGTGCAG,11000 fluorescence intensity (a.u.)

row,Sequence,binding signal
1,TTCCTCTTCTCTTCTCGTCTCTTGTAGTAGTATATATTTACGGAGTCACCTAGTGCAG,8430 fluorescence intensity (a.u.)
2,CTCTAATTTTCTTTGCGTGTTCCATCATCAATATGGTATTCGGAGTCACCTAGTGCAG,10700 fluorescence intensity (a.u.)
3,TTTCGGCCCACATTCCTATCCGTTTTTGCTCGGGTGGGCTCGGAGTCACCTAGTGCAG,10900 fluorescence intensity (a.u.)
4,GTGGTGGGTGGTGGCCGCGCTGCTGCGCGGTGGGTCGCATCGGAGTCACCTAGTGCAG,11400 fluorescence intensity (a.u.)
5,CGTCGCTTGGGGTGGTGTTGGTGGTTCTGAATTTTGATTGCGGAGTCACCTAGTGCAG,19200 fluorescence intensity (a.u.)
6,TGGGGATGCGGGGTGGCGCGGGAGGAGGGAGAGGACGGAGCGGAGTCACCTAGTGCAG,8670 fluorescence intensity (a.u.)
7,TCATGGGAGCAATTGCGCGATGTTTTTGTTCTTAACTTTCCGGAGTCACCTAGTGCAG,8050 fluorescence intensity (a.u.)
8,CCACCCTTTTTCTCTGCTTCCAGTGTACGTTTTCGAATAACGGAGTCACCTAGTGCAG,9880 fluorescence intensity (a.u.)
9,GCTTGTTTCTTTGCTGAATTATTATTTTGCTCATTCCACTCGGAGTCACCTAGTGCAG,10300 fluorescence intensity (a.u.)
10,CTCTATACCATACGCCATCTCCATCATCTCTCGATCCATCCGGAGTCACCTAGTGCAG,11300 fluorescence intensity (a.u.)
11,GTTTGTAACGTATTTTAGCTCGCTTTATAACGGGGCAGTTCGGAGTCACCTAGTGCAG,8160 fluorescence intensity (a.u.)
12,ATAACCAACATATTTAGCCTACAATTAAATATTTACTATACGGAGTCACCTAGTGCAG,8390 fluorescence intensity (a.u.)
13,AAACAGTTTGACTTTGACTAAAGTTAAAACGTCTTATAACCGGAGTCACCTAGTGCAG,10900 fluorescence intensity (a.u.)
14,GTGTTTGATTTGCCTCTCTTAAGAACCACTGTGAAAACATCGGAGTCACCTAGTGCAG,9680 fluorescence intensity (a.u.)
15,AGGGACAGGGTTGGTGAAGTGGCTTCCATGCGGCGGCCACCGGAGTCACCTAGTGCAG,8150 fluorescence intensity (a.u.)
16,TTTGGTGGTGTGCAAGTGGAGTGGTTTATAAAATTATGTCCGGAGTCACCTAGTGCAG,8980 fluorescence intensity (a.u.)
17,CATCCAACCATCACACACAGTTAGCATATCAGTAGTCGTTCGGAGTCACCTAGTGCAG,8210 fluorescence intensity (a.u.)
18,TTTGTGTCACTTTTAAACATGTTCACGTCATTATTTTAGTCGGAGTCACCTAGTGCAG,9290 fluorescence intensity (a.u.)
19,TTCCCACCGCTGCCGCTCGTCCCGTCTCACCGATCCCTCCCGGAGTCACCTAGTGCAG,10300 fluorescence intensity (a.u.)
20,GCCTGCCTGTCTGCCTCCGCGTCTTTTCTGCTGCCCACATCGGAGTCACCTAGTGCAG,19500 fluorescence intensity (a.u.)
